Data taken from PubChem BioAssay (EPA / NIEHS).
Records with an inconclusive call do not appear. Activity calls are given as the source filed them. The calls were made as follows: active = hit-call score of the fitted dose curve at least 0.9, where 1 is the maximum; inconclusive = response in the unintended direction; inactive = score below 0.9.

Target: Thyroid hormone receptor alpha (Rattus norvegicus) + Thyroid hormone receptor beta (Rattus norvegicus) (UniProt P18113+P63059)
Assay: TOX21_TR_LUC_GH3_Antagonist_Followup: Tox21 GH3 Thyroid Hormone Receptor Antagonism Luciferase Follow-Up Assay (AID 2283942)
Outline: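 Luminescence read-out (ONE-Glo, 30 min at room temperature) in GH3 reporter cells challenged with 1.0 nM T3 final. Compounds ran at 92 uM to 5nM over 15 concentrations for 24 h; DMSO served as negative control and baseline.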
In the case of Nc1cc(Cl)c(-c2cc(Cl)c(N)cc2Cl)cc1Cl, the AC50 is reported as 58.1 µM (active). For COc1ccccc1NC(=O)c1cc2ccccc2cc1O, the AC50 was 27.2 µM (active). For Nc1ccn([C@@H]2O[C@H](CO)[C@@H](O)C2O)c(=O)n1 (some centres undefined), the outcome was “inactive”. For O=c1cc(-c2ccccc2)oc2ccc3ccccc3c12, the outcome was “inactive”. For Clc1ccc(Nc2nnc(Cc3ccncc3)c3ccccc23)cc1, the outcome was “inactive”.

Target: THRA (gene 7067) (UniProt P10827)
Sequence (P10827 whole entry, looked up): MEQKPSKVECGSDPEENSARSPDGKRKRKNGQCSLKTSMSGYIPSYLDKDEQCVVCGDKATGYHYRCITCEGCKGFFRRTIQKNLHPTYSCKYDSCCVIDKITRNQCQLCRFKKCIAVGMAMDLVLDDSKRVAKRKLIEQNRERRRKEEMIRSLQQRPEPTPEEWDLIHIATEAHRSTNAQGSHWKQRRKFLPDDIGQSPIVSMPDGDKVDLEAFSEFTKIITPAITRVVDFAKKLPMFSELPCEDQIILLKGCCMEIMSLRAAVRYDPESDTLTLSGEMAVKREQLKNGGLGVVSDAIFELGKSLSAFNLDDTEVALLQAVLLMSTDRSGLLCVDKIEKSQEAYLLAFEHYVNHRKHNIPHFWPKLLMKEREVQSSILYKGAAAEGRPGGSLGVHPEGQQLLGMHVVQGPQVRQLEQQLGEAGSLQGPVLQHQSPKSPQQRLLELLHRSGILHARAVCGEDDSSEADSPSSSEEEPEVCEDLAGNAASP
Assay: TOX21_TRA_COA_Antagonist_Followup_ratio: Tox21 Thyroid Hormone Receptor alpha Antagonism through Coactivator Recruitment Follow-Up Assay, Ratio (AID 2283953)
Outline: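 GST-TRα LBD 2.5 nM, BSA 0.10%, + cpd; then FITC-SRC-2 peptide 200 nM + Tb-anti-GST Ab 2 nM. TR-FRET ratio 520/495 nm. Norm: DMSO = 0%, T3 = 100%.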
With Nc1cc(Cl)c(-c2cc(Cl)c(N)cc2Cl)cc1Cl the outcome was “inactive”. With CC(C)c1c(C(=O)Nc2ccccc2)c(-c2ccccc2)c(-c2ccc(F)cc2)n1CC[C@@H](O)C[C@@H](O)CC(=O)O the outcome was “inactive”. In the case of Nc1ccn([C@@H]2O[C@H](CO)[C@@H](O)C2O)c(=O)n1 (some centres undefined), the outcome is reported as “inactive”. For O=c1cc(-c2ccccc2)oc2ccc3ccccc3c12, the outcome was “inactive”. For Clc1ccc(Nc2nnc(Cc3ccncc3)c3ccccc23)cc1, the outcome was “inactive”.

Target: THRB (gene 7068) (UniProt P10828)
Sequence (P10828 whole entry, looked up): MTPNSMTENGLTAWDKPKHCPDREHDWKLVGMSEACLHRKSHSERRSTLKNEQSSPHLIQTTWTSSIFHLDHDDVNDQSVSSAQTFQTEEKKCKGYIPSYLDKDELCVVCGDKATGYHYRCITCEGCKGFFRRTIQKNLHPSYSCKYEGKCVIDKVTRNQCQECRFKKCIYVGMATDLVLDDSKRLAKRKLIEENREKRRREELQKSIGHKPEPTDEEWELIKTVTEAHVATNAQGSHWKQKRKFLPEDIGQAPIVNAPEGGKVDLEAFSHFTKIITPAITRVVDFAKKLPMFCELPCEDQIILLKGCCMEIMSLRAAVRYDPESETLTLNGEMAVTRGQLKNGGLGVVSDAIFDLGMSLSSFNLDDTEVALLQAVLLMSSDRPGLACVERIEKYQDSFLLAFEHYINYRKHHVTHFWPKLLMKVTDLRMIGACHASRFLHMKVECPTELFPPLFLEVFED
Assay: TOX21_TRB_BLA_Antagonist_Followup_ratio: Tox21 Thyroid Hormone Receptor beta Antagonism Beta-lactamase (BLA) Follow-Up Assay, Ratio (AID 2283958)
Outline: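 Beta-lactamase reporter ratio (460/530 nm, CCF4-AM substrate, 2 h room temperature) was read in TRb-bla HEK293T cells after 18 h compound treatment (11 concentrations, triplicate) at 37C in 2% charcoal-stripped FBS medium. Loss of signal fitted against DMSO.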
With Nc1cc(Cl)c(-c2cc(Cl)c(N)cc2Cl)cc1Cl the AC50 was 6.14 µM (active). In the case of COc1ccccc1NC(=O)c1cc2ccccc2cc1O, the AC50 is reported as 38.3 µM (active). In the case of CC(C)c1c(C(=O)Nc2ccccc2)c(-c2ccccc2)c(-c2ccc(F)cc2)n1CC[C@@H](O)C[C@@H](O)CC(=O)O, the outcome is reported as “inactive”. In the case of Nc1ccn([C@@H]2O[C@H](CO)[C@@H](O)C2O)c(=O)n1 (some centres undefined), the outcome is reported as “inactive”. In the case of Clc1ccc(Nc2nnc(Cc3ccncc3)c3ccccc23)cc1, the outcome is reported as “inactive”.

Test system: not listed separately
Assay: TOX21_TRB_BLA_Antagonist_Followup_viability: Viability Assessment in the Tox21 Thyroid Hormone Receptor beta Antagonism Beta-lactamase (BLA) Follow-Up Assay (AID 2283961)
Outline: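 HEK293T cells with GAL4-human TRβ LBD and UAS-bla reporter, 3,000 cells/well in 2% charcoal-stripped FBS medium; 11-point concentrations in triplicate, 18 h at 37C. Viability from ATP by CellTiter-Glo luminescence, 30 min RT, same plates.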
In the case of Nc1cc(Cl)c(-c2cc(Cl)c(N)cc2Cl)cc1Cl, the AC50 is reported as 60.1 µM (active). In the case of COc1ccccc1NC(=O)c1cc2ccccc2cc1O, the AC50 is reported as 28.3 µM (active). For CC(C)c1c(C(=O)Nc2ccccc2)c(-c2ccccc2)c(-c2ccc(F)cc2)n1CC[C@@H](O)C[C@@H](O)CC(=O)O, the outcome was “inactive”. In the case of Nc1ccn([C@@H]2O[C@H](CO)[C@@H](O)C2O)c(=O)n1 (some centres undefined), the outcome is reported as “inactive”. With O=c1cc(-c2ccccc2)oc2ccc3ccccc3c12 the outcome was “inactive”.

Target: THRB (gene 7068) (UniProt P10828)
Assay: TOX21_TRB_COA_Antagonist_Followup_ratio: Tox21 Thyroid Hormone Receptor beta Antagonism through Coactivator Recruitment Follow-Up Assay, Ratio (AID 2283967)
Outline: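 GST-TRb LBD 5.0 nM + 0.10% BSA, compound added; fluorescein-SRC-2 peptide 200 nM, Tb-anti-GST Ab 2 nM. TR-FRET, ex 340 / em 520:495 ratio. Norm: DMSO 0%, T3 100%.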
For Nc1cc(Cl)c(-c2cc(Cl)c(N)cc2Cl)cc1Cl, the outcome was “inactive”. In the case of CC(C)c1c(C(=O)Nc2ccccc2)c(-c2ccccc2)c(-c2ccc(F)cc2)n1CC[C@@H](O)C[C@@H](O)CC(=O)O, the outcome is reported as “inactive”. In the case of Nc1ccn([C@@H]2O[C@H](CO)[C@@H](O)C2O)c(=O)n1 (some centres undefined), the outcome is reported as “inactive”. With O=c1cc(-c2ccccc2)oc2ccc3ccccc3c12 the outcome was “inactive”.
